One assay relates to CRL-7250. Briefly: Cytotoxic Profiling of Annotated Libraries Using Quantitative High-Throughput Screening (AID 1296008). For max response: % is set by controls: 0 for no effect and ±100 for the full control effect. Note: potency is the fitted concentration of half-maximal effect. The conditions noted are these: Five cell lines viability, CellTiter-Glo ATP luminescence, 48-72 h; max response: stronger effect = lower value. The method, boiled down: (§1)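 Cytotoxicity was measured as CellTiter-Glo ATP luminescence, read after 10 min at room temperature. Compound treatment of the cells lasted 48 or 72 hr at 37 degrees Celsius in a qHTS format.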

A further assay has as its system HEK293. The assay is described as above. The conditions noted are these: Five cell lines viability, CellTiter-Glo ATP luminescence, 48-72 h; max response: stronger effect = lower value. The method in brief: as §1
(Cellular ATP, detected with luciferase, serves as a proxy for viable cell number.)

In assay [1] the test system is HaCat. The assay is described as above. The conditions noted are these: Five cell lines viability, CellTiter-Glo ATP luminescence, 48-72 h; max response: stronger effect = lower value. The method, boiled down:
as §1

In a further assay the test system is KB-3-1. The assay is described as above. Conditions: Five cell lines viability, CellTiter-Glo ATP luminescence, 48-72 h; max response: stronger effect = lower value. The method in brief:
as §1

Assay [2] has as its system HACAT. Briefly: qHTS assay to identify novel small-molecules to repurpose for Merkel cell carcinoma treatment (AID 1296009). Conditions: MCC and control cell lines, CellTiter-Glo viability, 72 h; series mostly up to 44.8 µM. The method in brief:
(§2)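 Cell viability, measured as CellTiter-Glo luminescence, was normalized between DMSO and no-cell wells. The cells had been exposed to 8- or 11-point compound dilutions for 72 hr at 37 degree celsius.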
(qHTS replaces the single test concentration by a dilution series.)

A further assay deals with NIH3T3. Briefly: Cytotoxic Profiling of Annotated Libraries Using Quantitative High-Throughput Screening (AID 1296008). For max response: % is set by controls: 0 for no effect and ±100 for the full control effect. Note: potency is the fitted concentration of half-maximal effect. Conditions: Five cell lines viability, CellTiter-Glo ATP luminescence, 48-72 h; max response: stronger effect = lower value. The method in brief: as §1
The subject of the next assay is HEK293T. Briefly: qHTS assay to identify novel small-molecules to repurpose for Merkel cell carcinoma treatment (AID 1296009). The conditions noted are these: MCC and control cell lines, CellTiter-Glo viability, 72 h; at 44.8 µM (top of the series) unless noted. The method, boiled down:
as §2

The structures appear in SMILES notation. Inconclusive results are not listed. Values without a mark were called inactive. Active and inactive are the calls of the source. Calls come from the whole dose curve; as a rule, active = well fitted inhibition curve with a large enough effect; inconclusive = small, poorly fitted or top-dose-only effect; inactive = flat fitted curve, though single readings scatter.
Note: nearly all actives have a fitted effect of over 60% in size.

For the compound `Cc1nc2ccc(Oc3ccc(F)cc3)cc2c(=O)n1C[C@H]1CCCN(C(C)C)C1`, the max response with CRL-7250 was -2.55%; in the assay with HEK293 it was -15.9%; with KB-3-1, 5.64%. In addition, the outcome in the assay on HaCat [1] was inactive. In addition, the Potency result in the assay on HACAT [2] was “inactive”.

Turning to `C/C=C/C=C/C(O)=C1\C(=O)[C@]2(C)C3C(C(=O)CC/C=C/C)=C(O)C4(C)C1[C@]1(C)O[C@@]4(O)[C@@]3(C)O[C@@]12O`, the max response was -4.26% with CRL-7250, -0.736% in the assay on HEK293, 8.54% with KB-3-1 and 1.07% with NIH3T3. In addition, in the assay with HaCat [1], the outcome was inactive. Besides, in the assay with HACAT [2], the Potency result is “inactive”.

Consider `COc1cc(OC)c(/C=C/S(=O)(=O)Cc2ccc(OC)c(NCC(=O)O)c2)c(OC)c1`, for which the Potency in the assay with CRL-7250 is 231 nM (active); with HEK293, 58 nM (active); in the assay with KB-3-1 it was 206 nM (active); in the assay on NIH3T3, 146 nM (active). Moreover, the compound was called inactive in the assay with HaCat [1]. The Potency entry in the assay on HACAT [2] was “inactive”.

Turning to `O=C(N/N=C/c1ccc(O)c(O)c1)c1cc2ccccc2cc1O`, the results for the max response in the assay with CRL-7250, in the assay on HaCat [1] and in the assay on KB-3-1 were -27.6%, -0.414% and 7.95%, respectively. Besides, the compound was classed as inactive in the assay on HEK293. Besides, in the assay with HEK293T, the outcome was “inactive [at 17.4 µM]”.

For `O=C(Nc1nc2ccccc2n1CCc1ccccc1)c1ccccc1`, the max response was 1.35% with CRL-7250, -110% with HEK293, 5.59% in the assay with KB-3-1 and -1.28% with NIH3T3. The compound was called inactive with HaCat [1]. Also, the Potency result in the assay on HACAT [2] was “inactive”.

`COc1cc(C(=O)OC[C@H]2O[C@@H](Oc3ccccc3/C=C/C(=O)O)[C@H](O)[C@@H](O)[C@@H]2O)cc(OC)c1OC`: the max response was -2.66% in the assay with CRL-7250, -0.285% in the assay on HEK293, 5.09% in the assay on KB-3-1 and 0.074% in the assay with NIH3T3. In the assay on HaCat [1], the compound was called inactive. For the same compound, in the assay with HACAT [2], the Potency result was “inactive”.

Regarding `COc1ccc2[nH]c3c(-c4cccc5ccccc45)nccc3c2c1`, the figures for the Potency with CRL-7250, in the assay on HEK293 and in the assay on KB-3-1 were 1160 nM (active), 1300 nM (active) and 820 nM (active), respectively. In addition, the compound was classed as inactive with HaCat [1]. In the assay with HACAT [2], the Potency result was “inactive”.

These data come from PubChem BioAssay (NCATS).
